The text below walks through data of PubChem BioAssay (NCATS).

Inconclusive results are not listed. Activity calls are given as the source filed them. The call rests on the fitted dose curve; in most records, active means well fitted inhibition curve with a large enough effect; inconclusive means small, poorly fitted or top-dose-only effect; inactive means no such curve, though single readings can be large or run the other way.

The nature of this assay: P-glycoprotein substrates identified in KB-3-1 adenocarcinoma cell line, qHTS therapeutic library screen (AID 1346986). Further: nearly all actives have a fitted effect of over 60% in size. The note with it: KB-3-1 parental cells viability, CellTiter-Glo, 72 h; series mostly up to 44.5 µM; activity change, negative = cytotoxicity: at the top concentration. The essentials:
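Dose-response cytotoxicity, KB-3-1 vs P-gp-high KB-8-5-11, no colchicine in assay medium. Read: CellTiter-Glo at 72 h.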
In general terms: In qHTS, concentration-response curves come from the screen itself.
`COc1cc(O)c2c(c1)C1=CC(O)C(O)CC1(C)OC2=O` (configuration not stated): the result was inactive.

Take `CC1(c2nc3c(C(N)=O)cccc3[nH]2)CCCN1` (configuration not stated): the result was inactive.

Consider `C[C@H](N)C(=O)N[C@@H](Cc1ccc(O)cc1)C(=O)N1CCC[C@H]1C(=O)NCC(=O)N[C@@H](CCCCN)C(=O)N[C@@H](Cc1ccccc1)C(N)=O`, for which the outcome was “inactive [at 9.29 µM]”.

`C[C@H](NC(c1cccc(C[P+](=O)O)c1)[C@H](C)O)c1ccc(Cl)c(Cl)c1` (some centres not stated): the result was inactive.

With `COc1c2c(c(C)c3c1C(=O)OC3)OC1(C)CC(O)C34OC(OC)(OC3(C)C)C(O)CC4(C)C1C2` (configuration not stated), the “outcome” value was “inactive [at 17.4 µM]”.

With `CC/C=C\CC1C(=O)C=CC1(CCCCCCCC(=O)O)OC(C)=O` (configuration not stated), the outcome was inactive.

For `C=C1C(=O)OC2C1C(O)CC1(C)C(O)CCC(C=O)C21` (configuration not stated), the result was inactive.

On to `C=C1CC23CC1CCC2C12OC(=O)C(C)(CCC1O)C2C3C(=O)O` (configuration not stated), for which the outcome was inactive.

Consider `CC1(C)CC[C@]2(C(=O)O[C@@H]3O[C@H](CO)[C@@H](O)[C@H](O)[C@H]3O)CC[C@]3(C)C(=CCC4[C@@]5(C)C[C@@H](O)[C@H](O)C(C)(C)C5[C@H](O)C[C@]43C)[C@@H]2[C@@H]1O` (some centres not stated), for which the “outcome” value is “inactive [at 17.4 µM]”.

Turning to `CC1(C)CC[C@]2(C(=O)O)CC[C@]3(C)C(=CCC4[C@@]5(C)CC[C@H](O[C@@H]6O[C@H](C(=O)O)[C@@H](O[C@@H]7OC[C@@H](O)[C@H](O)[C@H]7O)[C@H](O)[C@H]6O)C(C)(C)C5CC[C@]43C)C2C1O` (some centres not stated), the “outcome” value is “inactive [at 17.4 µM]”.

As for `CC(C)(C)NS(=O)(=O)c1cncc(-c2cc(F)c3nc(N)nn3c2)c1`, the result was inactive.

As for `C[C@@H]1N[C@H]2N(C1=O)c1ccccc1[C@@]2(O)C[C@@H]1C(=O)N[C@@H](C)c2nc3ccccc3c(=O)n21`, the “outcome” value was “inactive [at 17.4 µM]”.
